rCAG RNA binder = binds r(CAG) RNA repeats | r(CAG) RNA repeat, TO-PRO-1 dye displacement fluorescence | inhibition, % at 3 µM | 370,000 tested, 1.3% active | AID 651821;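 active = inhibition above the plate cutoff, the mean of all test compounds on that plate plus 3 SD, cut at about 35% in these data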;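 also: 0% = DMSO alone and 100% = 100 µM mitoxantrone as full dye displacement; higher means more dye released from RNA so lower well fluorescence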
ABHD5 PLIN5 PPI = ABHD5-PLIN5 protein interaction inhibition; Q00G26+Q8WTS1; Split G. princeps luciferase complementation, luminescence, 4 h; inhibition, % at 4 µM; 360,000 tested, 0.78% active;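 active = inhibition above the mean inhibition across every tested compound plus 3 SD, cut at about 22% in these data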;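 also: 0% = DMSO only wells and the 100% control is not disclosed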
PRMT1 FP inh = PRMT1 (human) inhibition, primary screen. Q99873. recombinant PRMT1, activity-based probe fluorescence polarization. inhibition, % at 2.79 µM. 370,000 tested, 1.3% active;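 active = inhibition above about 21% made by adding two undisclosed values, limit read from the data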
MBD2 inh = inhibitors of human MBD2 binding to methylated oligonucleotide; Q9UBB5; TR-FRET; inhibition, % at 4.4 µM; 370,000 tested, 0.31% active; AID 686964; in the data active = inhibition above about 13%
UHRF1 binding = blocks human UHRF1 binding to methylated DNA. Q96T88. AID 687016. 370,000 tested, 0.75% active. inhibition, % at 4.4 µM. UHRF1 binding to methylated oligo, TR-FRET; in the data active = inhibition above about 21%;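 also: UHRF1 SRA domain binding a hemimethylated CpG hairpin DNA probe; 0% = median of test compound wells and 100% = reference inhibitor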
LEDGF integ inh = blocks HIV-1 LEDGF/p75-dependent DNA integration; 370,000 tested, 0.64% active; TR-FRET IN-LEDGF/p75 DNA integration, Eu/Cy5; inhibition, % at 3.7 µM; AID 743269;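 active = inhibition above the screen-wide mean plus 3 SD, cut at about 13% in these data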;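 also: signal is the Cy5 over europium emission ratio at 671 and 618 nm; 0% = plate median of compound wells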
ABHD5 PLIN5 conf = ABHD5-PLIN5 interaction inhibition, confirmed; 2,200 tested, 67% active; biochemical ABHD5-PLIN5 interaction, luminescence; inhibition, % at 4 µM; shares compounds with ABHD5 PLIN5 PPI; in the data active = inhibition above about 23%;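 also: 0% = DMSO vehicle wells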
HNF4 counter = active in HNF4 split-luciferase counter-screen for ABHD5-PLIN5 inhibitors. AID 651674. shares compounds with ABHD5 PLIN5 PPI. 2,200 tested, 77% active. inhibition, % at 4 µM. HNF4 dimerization, luminescence, biochemical;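 active = mean inhibition across replicate wells exceeding the computed hit threshold, cut at about 13% in these data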;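 also: light from luciferase halves that rejoin when HNF4 fusion proteins dimerize; 0% = DMSO only wells and the 100% control is not given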
Target sequence (P41235 whole entry, looked up, the tested form may be a part): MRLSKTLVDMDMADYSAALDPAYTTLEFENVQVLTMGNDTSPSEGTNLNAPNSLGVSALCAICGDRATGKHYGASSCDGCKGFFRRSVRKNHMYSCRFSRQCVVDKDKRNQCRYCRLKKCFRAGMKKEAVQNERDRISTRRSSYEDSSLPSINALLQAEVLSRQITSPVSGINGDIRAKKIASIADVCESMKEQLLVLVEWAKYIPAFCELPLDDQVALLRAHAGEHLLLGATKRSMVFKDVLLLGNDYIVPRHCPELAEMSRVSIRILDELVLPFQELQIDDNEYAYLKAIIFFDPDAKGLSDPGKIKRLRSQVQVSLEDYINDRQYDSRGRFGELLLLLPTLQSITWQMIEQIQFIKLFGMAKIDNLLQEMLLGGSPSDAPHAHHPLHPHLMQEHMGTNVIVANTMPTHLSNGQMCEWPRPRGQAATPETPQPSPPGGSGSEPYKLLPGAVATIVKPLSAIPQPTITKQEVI
Active calls of the source: *; nt = no result given. Only some compounds are listed: those with a hit (about 4.1% of all), similar ones and a draw of the others.

SMILES | rCAG RNA binder | ABHD5 PLIN5 PPI | PRMT1 FP inh | MBD2 inh | UHRF1 binding | LEDGF integ inh | ABHD5 PLIN5 conf | HNF4 counter
N#CC(C#N)=C1C=CC=CN1/C(=C\c1ccco1)C(=O)c1ccccc1 | 2 | 54* | 10 | 0 | -5 | 0 | 102* | 110*
N#CCc1c(C#N)c(N)nc(N2CCN(Cc3ccc4c(c3)OCO4)CC2)c1C#N | 16 | 26* | 19 | -8 | -3 | 0 | 2 | 7
O=C(CN1C(=O)c2ccccc2C1=O)Nc1ccccc1 | 2 | -1 | -5 | -3 | -1 | 4 | nt | nt
COC(=O)C1=C(C)N(Cc2ccc(F)cc2)C(=S)NC1c1cccc(OC)c1 (configuration not stated) | 3 | nt | 7 | 7 | 3 | -2 | nt | nt
CC1C(=O)NN=C1C(=O)N/N=C\C(Br)=C\c1ccccc1 (configuration not stated) | 5 | 34* | 6 | -5 | -3 | 3 | 6 | 22*
C=C1C(=O)[C@]23C[C@H]1CCC2[C@@]1(C)C(C[C@@H]3O)[C@](C)(C(=O)O)C[C@H](O)[C@@H]1O (some centres not stated) | 1 | 38* | 14 | -1 | 4 | -4 | 38* | 83*
CCC(Oc1ccccc1)C(=O)Nc1ccc(S(=O)(=O)Nc2ncccn2)cc1 (configuration not stated) | 6 | 11 | -2 | -4 | -3 | 0 | nt | nt
CCSc1nc2ccccc2n1C(=O)/C=C\c1ccc(OC)c(OC)c1 | -4 | 40* | -2 | 3 | -3 | 1 | 77* | 60*
O=c1[nH][nH]c2c1[C@H](c1ccc(Cl)cc1)O[C@H](C1CC1)C2 | 7 | 23* | 4 | -4 | -3 | -3 | 38* | 25*
O=[N+]([O-])c1cccc(-c2ccc(C(=S)N3CCOCC3)o2)c1 | 3 | -3 | 0 | -4 | -9 | -2 | nt | nt
Cc1cccc(C(=O)N2CCCCCC2)c1[N+](=O)[O-] | 0 | 74* | 0 | -2 | -1 | 2 | 3 | 3
Cc1ccc(NC2=NCCC2)cc1Cl | 1 | -2 | -4 | -4 | 0 | 3 | nt | nt
Cc1ccc(C2=NN=C(NC(=O)CSc3nncn3C)SC2)cc1 | 5 | 45* | 94* | 4 | 0 | -10 | 70* | 102*
COc1ccc(C(N)c2csc(Nc3cc(Oc4ccccc4)ncn3)n2)cc1 (configuration not stated) | 12 | -3 | -2 | 0 | 0 | 3 | nt | nt
O=C(NCc1ccco1)c1ccc2c(c1)C(=O)c1ccccc1-2 | 10 | 33* | 9 | -6 | -18 | -1 | 46* | 49*
CC[n+]1c(/C=C2\Sc3ccccc3N2C)ccc2cccc(C)c21 | -162 | 24* | 2 | 6 | -46 | -5 | 23* | 26*
Cc1c(Cc2ccc3c(c2)OCO3)sc(NC(=O)c2cccc3ccccc23)c1C(N)=O | 10 | -6 | 3 | 4 | -4 | 0 | nt | nt
O=c1[nH][nH]c2c1[C@@H](c1ccc(F)cc1)O[C@H](C1CCCCC1)C2 | 14 | 10 | 3 | 7 | -6 | 1 | nt | nt
C=CCOc1ccc(C=CC(=O)c2c(O)c(OC)c(OC)c(OC)c2OC)cc1 | 2 | 59* | 2 | 0 | 3 | -4 | 72* | 56*
CC(C)(C)OC(=O)NCCc1nnc(S(=O)(=O)Cc2ccc(Cl)cc2Cl)o1 | -3 | 26* | 15 | 3 | 1 | -1 | 39* | 74*
CCOC(=O)/C(=C/c1c(C)n(C)c2ccc([N+](=O)[O-])cc12)C(C)=O | 3 | 46* | 0 | 6 | 5 | 0 | 83* | 76*
COc1ccc(/C=C2\CCC/C(=C\c3ccc(OC)c(OC)c3OC)C2=O)c(OC)c1OC | -4 | 38* | 7 | 1 | 4 | 1 | 10 | 16*
O=c1c(C(c2ccc(O)cc2)c2c(O)nc3n(c2=O)CCCS3)c(O)nc2n1CCCS2 | 8 | 29* | 17 | 3 | 3 | 1 | 84* | 71*
O=C1C=CC(=O)N1c1ccc(Nc2ccccc2)cc1 | 14 | 13 | 11 | -8 | -3 | 6 | nt | nt
COC(=O)[C@]12C[C@H](CC(=O)N3CCN(C(=O)C4CC4)CC3)C(=O)N(Cc3ccccc3)C1=C[C@H](C1CCCC1)O[C@@H]2C | 1 | nt | -1 | 4 | -3 | -1 | nt | nt
SMILES | rCAG RNA binder | ABHD5 PLIN5 PPI | PRMT1 FP inh | MBD2 inh | UHRF1 binding | LEDGF integ inh | ABHD5 PLIN5 conf | HNF4 counter
COC(=O)[C@]12C[C@H](CC(=O)N3CCCC3)C(=O)N(Cc3ccccc3)C1=C[C@H](C1CCCC1)O[C@@H]2C | -1 | nt | -3 | -5 | -2 | 1 | nt | nt
COC(=O)[C@]12C[C@H](CC(=O)NCc3cccs3)C(=O)N(CCC3=CCCCC3)C1=C[C@H](C1CCCC1)O[C@@H]2C | 2 | nt | 0 | 2 | 0 | 4 | nt | nt
CCSc1nc2sc3c(c2c(=O)[nH]1)CCc1ccccc1-3 | 12 | 6 | -2 | 2 | 2 | 0 | nt | nt
CC(C)c1cc(C(C)C)c(S(=O)(=O)N2CCC(C(=O)NCc3cccs3)CC2)c(C(C)C)c1 | 6 | nt | 2 | 3 | 0 | -1 | nt | nt
COc1cc(/C=C2\SC(=O)N(c3ccc(Cl)cc3)C2=O)cc([N+](=O)[O-])c1O | 34 | -2 | 2 | 0 | -2 | -3 | nt | nt
O=C1C(=C(c2ccccc2)N2CCOCC2)Cc2ccccc21 | -1 | 82* | 6 | -1 | 0 | 5 | 97* | 95*
C=CCCC(=O)N1CCC(C(=O)NCC2COc3ccccc3O2)CC1 (configuration not stated) | 4 | nt | 2 | 0 | 1 | 0 | nt | nt
CN1CCN(CC#CCn2c3ccccc3c3ccccc32)CC1 | -5 | 23* | 0 | 0 | 2 | 0 | 12 | 1
O=C(CCN1C(=O)/C(=C/c2ccc(Cl)cc2)SC1=S)Nc1cccc(C(=O)O)c1 | 6 | 4 | -4 | 3 | -3 | 4 | nt | nt
O=C(Nc1nc2ncccn2c1-c1ccccc1)c1ccc(F)cc1 | 2 | nt | -2 | 3 | 0 | -1 | nt | nt
COC(=O)c1ccc2c(C(C)c3ccccc3O)c[nH]c2c1 (configuration not stated) | 9 | nt | 0 | 3 | -2 | 0 | nt | nt
O=C(NCCN1CCC(Cc2ccccc2)CC1)C1CCCN(S(=O)(=O)c2ccccc2[N+](=O)[O-])C1 (configuration not stated) | 0 | nt | 3 | 4 | 1 | 0 | nt | nt
CCC1=NN2C(=N)/C(=C\c3ccc(OCCOc4ccccc4OC)cc3)C(=O)N=C2S1 | 8 | -4 | 0 | 0 | 1 | -4 | nt | nt
CCCn1cc(C(=O)Nc2ccc(Oc3cccnc3)cc2)c2ccccc21 | 8 | nt | 4 | 1 | -1 | -3 | nt | nt
COc1ccc(NC(=O)N(C)C[C@@H]2OCCCC[C@@H](C)Oc3ccc(NS(C)(=O)=O)cc3C(=O)N([C@H](C)CO)C[C@@H]2C)cc1 | 6 | nt | 5 | -3 | -1 | -2 | nt | nt
Cc1ccc(C(=O)/C=C/c2ccc(Br)cc2)o1 | -3 | 53* | 4 | 1 | 2 | -4 | 85* | 61*

Screens from PubChem BioAssay.
